# In PubChem BioAssay (EPA / NIEHS):
# Records with an inconclusive call do not appear. Activity calls are given as the source filed them. How the source made its calls: active means hit-call score of the fitted dose curve at least 0.9, where 1 is the maximum; inconclusive means response in the unintended direction; inactive means score below 0.9.
# Molecular target: human RAR-related Orphan Receptor beta (RORb), RORB (gene 6096) (UniProt Q92753)
# Experiment: ATG_RORb_TRANS: Attagene TRANS-FACTORIAL HepG2 Assay for human RAR-related Orphan Receptor beta (RORb) (AID 2283010)
# How it was run: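 HepG2, transient MRTU transfection (GAL4-UAS reporters, exogenous NR-Gal4 chimeras); 24 h compound exposure; total RNA → RT-PCR → 6-FAM primer extension → HpaI digest → CE fluorescence. Positive direction vs DMSO baseline.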
# Sequence of human RAR-related Orphan Receptor beta (RORb), RORB (gene 6096) (Q92753 whole entry, looked up): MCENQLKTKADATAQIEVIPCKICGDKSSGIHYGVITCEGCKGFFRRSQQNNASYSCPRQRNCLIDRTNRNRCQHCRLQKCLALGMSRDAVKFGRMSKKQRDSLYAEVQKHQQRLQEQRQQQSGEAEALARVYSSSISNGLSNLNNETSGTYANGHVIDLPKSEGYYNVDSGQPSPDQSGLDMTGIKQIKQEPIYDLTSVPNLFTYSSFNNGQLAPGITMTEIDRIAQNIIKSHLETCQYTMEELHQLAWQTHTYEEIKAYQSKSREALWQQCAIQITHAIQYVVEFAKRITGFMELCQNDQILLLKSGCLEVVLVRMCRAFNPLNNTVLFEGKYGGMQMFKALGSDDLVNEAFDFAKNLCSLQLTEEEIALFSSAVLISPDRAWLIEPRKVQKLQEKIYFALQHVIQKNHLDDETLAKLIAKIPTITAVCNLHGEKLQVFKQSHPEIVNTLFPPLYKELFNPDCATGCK
row,Structure (SMILES),outcome
1,O=C(O)C(F)(F)C(F)(F)C(F)(F)C(F)(F)C(F)(F)C(F)(F)C(F)(F)C(F)(F)C(F)(F)C(F)(F)C(F)(F)C(F)(F)F,inactive
2,O=S(=O)(O)C(F)(F)C(F)(F)C(F)(F)C(F)(F)C(F)(F)C(F)(F)C(F)(F)F,inactive
3,CCC(=O)OCCc1ccccc1,inactive
4,CC(C)OC(=O)c1ccccc1C(=O)OC(C)C,inactive
5,CC(C)(C)c1ccc(OC2CCCCC2O)cc1 (centres undefined),inactive
6,FC(F)(F)C(F)(F)C(F)(F)C(F)(F)CCI,inactive
7,CCN(Cc1cccc(S(=O)(=O)O)c1)c1ccc(C(=C2C=CC(=[N+](CC)Cc3cccc(S(=O)(=O)O)c3)C=C2)c2ccc(O)cc2S(=O)(=O)[O-])cc1,inactive
8,O=C(O)C(F)(F)C(F)(F)C(F)(F)C(F)(F)C(F)(F)C(F)(F)C(F)(F)C(F)(F)Cl,inactive
9,C1COCCN1,inactive
10,CC/C=C\CCOC(=O)c1ccccc1,inactive
11,Cc1ccc(S(=O)(=O)OCC(F)(F)C(F)(F)C(F)(F)C(F)(F)C(F)(F)C(F)F)cc1,inactive
12,FC(F)(F)C(F)(F)C(F)(F)CI,inactive
13,O=C(O)C(F)(F)C(F)(F)C(F)(F)C(F)(F)F,inactive
14,Nc1ccc([N+](=O)[O-])cc1O,inactive
15,FC(F)(F)C(F)(F)C(F)(F)C(F)(F)C(F)(F)CCI,inactive
16,O=C(O)C(F)(F)C(F)(F)C(F)(F)C(F)(F)C(F)(F)C(F)(F)C(F)(F)C(F)(F)C(F)(F)C(F)(F)C(F)(F)C(F)(F)C(F)(F)F,inactive
17,Cc1ccc(S(=O)(=O)NCl)cc1,inactive

row,Structure (SMILES),outcome
1,CCCCCCCCCCCCCCCC[N+](C)(C)Cc1ccccc1,inactive
2,OCC(F)(F)C(F)(F)C(F)(F)F,inactive
3,[Co],inactive
4,Nc1cc(Cl)c(N)c(Cl)c1,inactive
5,O=C(O)C(F)(F)C(F)(F)F,inactive
6,CCCCCC=O,inactive
7,CCc1c(Br)c(Br)c(Br)c(Br)c1Br,inactive
8,O=C(O)C(F)(OC(F)(F)C(F)(OC(F)(F)C(F)(F)C(F)(F)F)C(F)(F)F)C(F)(F)F (centres undefined),inactive
9,Oc1ccc(Nc2ccccc2)cc1,inactive
10,C=CC(F)(F)C(F)(F)C(F)(F)C(F)(F)C(F)(F)C(F)(F)C(F)(F)C(F)(F)C=C,inactive
11,c1ccc(-c2ccccc2-c2ccccc2)cc1,inactive
12,FC(F)(F)C(F)(F)C(F)(F)C(F)(F)C(F)(F)C(F)(F)C(F)(F)C(F)(F)F,inactive
13,N=C(N)C(F)(F)C(F)(F)C(F)(F)C(F)(F)C(F)(F)C(F)(F)C(F)(F)F,inactive
14,FC(F)(F)C(F)(F)C(F)(F)C(F)(F)C(F)(F)C(F)(F)CC1CO1 (centres undefined),inactive
15,Cc1cc(C)cc(O)c1,inactive
16,COC(OC(C)=O)c1ccccc1 (centres undefined),inactive
17,C(=C(c1ccccc1)c1ccccc1)c1ccccc1,inactive

# Molecular target: human RAR-related Orphan Receptor gamma (RORg), RORC (gene 6097) (UniProt P51449)
# Experiment: ATG_RORg_TRANS: Attagene TRANS-FACTORIAL HepG2 Assay for human RAR-related Orphan Receptor gamma (RORg) (AID 2283011)
# How it was run: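 Activity is scored as increase in GAL4-UAS reporter mRNA over DMSO, detected by fluorescent RT-PCR and capillary electrophoresis in HepG2 cells transiently expressing a RORg-Gal4 chimera, 24 h after dosing.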
# Sequence of human RAR-related Orphan Receptor gamma (RORg), RORC (gene 6097) (P51449 whole entry, looked up): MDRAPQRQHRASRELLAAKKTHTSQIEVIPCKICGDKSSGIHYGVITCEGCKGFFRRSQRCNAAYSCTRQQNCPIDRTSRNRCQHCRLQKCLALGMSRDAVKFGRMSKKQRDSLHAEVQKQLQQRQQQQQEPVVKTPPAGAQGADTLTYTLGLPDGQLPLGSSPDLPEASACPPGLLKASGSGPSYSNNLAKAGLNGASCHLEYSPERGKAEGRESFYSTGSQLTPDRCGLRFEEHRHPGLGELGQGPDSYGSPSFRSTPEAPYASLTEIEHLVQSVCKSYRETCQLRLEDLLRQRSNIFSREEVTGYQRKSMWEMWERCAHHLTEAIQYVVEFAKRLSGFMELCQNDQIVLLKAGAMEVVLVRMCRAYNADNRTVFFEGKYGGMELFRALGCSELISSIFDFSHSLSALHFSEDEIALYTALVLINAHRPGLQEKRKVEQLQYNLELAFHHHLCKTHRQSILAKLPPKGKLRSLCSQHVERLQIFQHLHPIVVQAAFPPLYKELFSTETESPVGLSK
row,Structure (SMILES),outcome
1,O=C(O)C(F)(F)C(F)(F)C(F)(F)C(F)(F)C(F)(F)C(F)(F)C(F)(F)C(F)(F)C(F)(F)C(F)(F)C(F)(F)C(F)(F)F,inactive
2,CC(C)(C)c1ccc(OC2CCCCC2O)cc1 (centres undefined),inactive
3,O=C(O)C(F)(F)C(F)(F)C(F)(F)C(F)(F)C(F)(F)C(F)(F)C(F)(F)C(F)(F)Cl,inactive
4,FC(F)(F)C(F)(F)C(F)(F)CI,inactive
5,O=C(O)C(F)(F)C(F)(F)C(F)(F)C(F)(F)F,inactive
6,Cc1ccc(S(=O)(=O)NCl)cc1,inactive
7,FC(F)(F)C(F)(F)C(F)(F)C(F)(F)C(F)(F)C(F)(F)CC1CO1 (centres undefined),inactive

# Molecular target: Retinoic acid receptor RXR-alpha (Homo sapiens) (UniProt P19793)
# Experiment: ATG_RXRa_TRANS: Attagene TRANS-FACTORIAL HepG2 Assay for human Retinoid X Receptor alpha (RXRa) (AID 2283012)
# How it was run: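 Read-out: fluorescent reporter-transcript fragments quantified by capillary electrophoresis after RT-PCR. Transiently transfected HepG2 cells carrying GAL4-UAS reporters and NR-GAL4 chimeras were exposed to chemical for 24 h; activity scored as increase over DMSO.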
# Sequence of Retinoic acid receptor RXR-alpha (Homo sapiens) (P19793 whole entry, looked up): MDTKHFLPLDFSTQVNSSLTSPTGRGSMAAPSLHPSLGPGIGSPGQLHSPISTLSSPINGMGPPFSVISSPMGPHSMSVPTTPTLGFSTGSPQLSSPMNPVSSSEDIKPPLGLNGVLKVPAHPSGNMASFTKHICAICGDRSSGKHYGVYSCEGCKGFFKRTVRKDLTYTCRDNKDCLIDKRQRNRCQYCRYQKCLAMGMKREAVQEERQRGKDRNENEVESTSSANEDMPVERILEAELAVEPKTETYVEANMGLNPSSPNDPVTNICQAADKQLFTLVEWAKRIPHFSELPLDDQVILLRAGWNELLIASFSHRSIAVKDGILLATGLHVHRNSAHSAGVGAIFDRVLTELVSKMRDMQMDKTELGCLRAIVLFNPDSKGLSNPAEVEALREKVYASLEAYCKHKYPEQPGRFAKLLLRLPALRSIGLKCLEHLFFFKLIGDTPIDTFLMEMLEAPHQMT
Structure (SMILES),outcome,AC50
O=C(O)C(F)(F)C(F)(F)C(F)(F)C(F)(F)C(F)(F)C(F)(F)C(F)(F)C(F)(F)C(F)(F)C(F)(F)C(F)(F)C(F)(F)F,inactive,–
O=S(=O)(O)C(F)(F)C(F)(F)C(F)(F)C(F)(F)C(F)(F)C(F)(F)C(F)(F)F,inactive,–
CCC(=O)OCCc1ccccc1,inactive,–
CC(C)OC(=O)c1ccccc1C(=O)OC(C)C,inactive,–
CC(C)(C)c1ccc(OC2CCCCC2O)cc1 (centres undefined),–,26.2 µM (active)
FC(F)(F)C(F)(F)C(F)(F)C(F)(F)CCI,inactive,–
CCN(Cc1cccc(S(=O)(=O)O)c1)c1ccc(C(=C2C=CC(=[N+](CC)Cc3cccc(S(=O)(=O)O)c3)C=C2)c2ccc(O)cc2S(=O)(=O)[O-])cc1,inactive,–
O=C(O)C(F)(F)C(F)(F)C(F)(F)C(F)(F)C(F)(F)C(F)(F)C(F)(F)C(F)(F)Cl,inactive,–
C1COCCN1,inactive,–
CC/C=C\CCOC(=O)c1ccccc1,inactive,–
Cc1ccc(S(=O)(=O)OCC(F)(F)C(F)(F)C(F)(F)C(F)(F)C(F)(F)C(F)F)cc1,inactive,–
O=C(O)C(F)(F)C(F)(F)C(F)(F)C(F)(F)F,inactive,–
Nc1ccc([N+](=O)[O-])cc1O,inactive,–
FC(F)(F)C(F)(F)C(F)(F)C(F)(F)C(F)(F)CCI,inactive,–
O=C(O)C(F)(F)C(F)(F)C(F)(F)C(F)(F)C(F)(F)C(F)(F)C(F)(F)C(F)(F)C(F)(F)C(F)(F)C(F)(F)C(F)(F)C(F)(F)F,inactive,–
Cc1ccc(S(=O)(=O)NCl)cc1,inactive,–
CCCCCCCCCCCCCCCC[N+](C)(C)Cc1ccccc1,inactive,–

Structure (SMILES),outcome,AC50
OCC(F)(F)C(F)(F)C(F)(F)F,inactive,–
[Co],inactive,–
Nc1cc(Cl)c(N)c(Cl)c1,inactive,–
O=C(O)C(F)(F)C(F)(F)F,inactive,–
CCCCCC=O,inactive,–
CCc1c(Br)c(Br)c(Br)c(Br)c1Br,inactive,–
O=C(O)C(F)(OC(F)(F)C(F)(OC(F)(F)C(F)(F)C(F)(F)F)C(F)(F)F)C(F)(F)F (centres undefined),inactive,–
Oc1ccc(Nc2ccccc2)cc1,inactive,–
C=CC(F)(F)C(F)(F)C(F)(F)C(F)(F)C(F)(F)C(F)(F)C(F)(F)C(F)(F)C=C,inactive,–
c1ccc(-c2ccccc2-c2ccccc2)cc1,inactive,–
FC(F)(F)C(F)(F)C(F)(F)C(F)(F)C(F)(F)C(F)(F)C(F)(F)C(F)(F)F,inactive,–
N=C(N)C(F)(F)C(F)(F)C(F)(F)C(F)(F)C(F)(F)C(F)(F)C(F)(F)F,inactive,–
FC(F)(F)C(F)(F)C(F)(F)C(F)(F)C(F)(F)C(F)(F)CC1CO1 (centres undefined),inactive,–
Cc1cc(C)cc(O)c1,inactive,–
COC(OC(C)=O)c1ccccc1 (centres undefined),inactive,–
C(=C(c1ccccc1)c1ccccc1)c1ccccc1,inactive,–
